Assay results as given in the OligoGym collection.
Also: reference of the scale not given here.

What follows are sequences tested against KIAA1217 (assay: pooled miR-30 sensor sort-seq; sequence = guide strand). Conditions: shRNA.
With TTCTCGATAGACACTGCCCTGT the sensor-assay potency score (higher = more potent) was -0.436. TTGAACTTCCATTCTGTGCCTT was tested, and the sensor-assay potency score (higher = more potent) was 0.894. TTTTTTTAAATGTAACTCCGAC was tested, and the sensor-assay potency score (higher = more potent) was -0.293.

These sequences were tested against KIAA1279 in the same assay as above. Conditions: shRNA.
TTAATAGGAAACAAGCATCTAA was tested, and the sensor-assay potency score (higher = more potent) was 0.679. For TAGGTTATGAGTATAAACCTTT, the sensor-assay potency score (higher = more potent) was -0.128. Work on TAAAGCTCTAAGTTCAGACTGT yielded a sensor-assay potency score (higher = more potent) of 0.562. In the case of TTCTTTGATGATAAAGCTCTGG, the sensor-assay potency score (higher = more potent) is reported as -0.681. With TTGAGCTAGGTAATATAGGTTA the sensor-assay potency score (higher = more potent) was -0.261. TAGCTTATTGATGTAAAACTGT showed a sensor-assay potency score (higher = more potent) of -0.47. For TATACTGATTATATAGTGCTTC, the sensor-assay potency score (higher = more potent) was 0.382. Sequence TAGCTCAACTTCTATTTCCTGG has a sensor-assay potency score (higher = more potent) of 0.213. Work on TAGTACTTCAGTGCTGACTTAT yielded a sensor-assay potency score (higher = more potent) of -0.671. Sequence TTCAATATTGCACATTTCCTTT has a sensor-assay potency score (higher = more potent) of -0.873. TTTTTGATCTCTCTTGTTCAGT gave a sensor-assay potency score (higher = more potent) of -0.606.

What follows are sequences tested against KIAA2018 in the same assay as above. Conditions: shRNA.
TTGTTGTAGATGACAAACCAGG gave a sensor-assay potency score (higher = more potent) of -1.34. For TTTCTGCATCTGAACTTCCTGT, the sensor-assay potency score (higher = more potent) was -0.663. TTGCTGGTCACATCTTCTCTTG showed a sensor-assay potency score (higher = more potent) of -1.17. Work on TATCTGATGAATCTTGCTCAAC yielded a sensor-assay potency score (higher = more potent) of -1.15. TTTCTGTACAGAAACATTGGGG gave a sensor-assay potency score (higher = more potent) of -0.202. With TTGACTAATTCGAAAAGCCTGG the sensor-assay potency score (higher = more potent) was -0.327. In the case of TAGATTATAAGTACTAGCTAGT, the sensor-assay potency score (higher = more potent) is reported as 0.0786. In the case of TCTGCTTCCAACATCCTGCTGT, the sensor-assay potency score (higher = more potent) is reported as 0.86. Work on TTGAGCTGGAACATGCTGCTGC yielded a sensor-assay potency score (higher = more potent) of 0.733. TAAACTTCCACTGTTTACCTTC gave a sensor-assay potency score (higher = more potent) of 0.292. For TTTGTGTTGAGTTAGACGCTGA, the sensor-assay potency score (higher = more potent) was 0.486. TAGATTTCGATACAGACTCAGG gave a sensor-assay potency score (higher = more potent) of -1.04.

What follows are sequences tested against KIF21A in the same assay as above. Conditions: shRNA.
TTGATTTGCTGACTAGCTCTGT gave a sensor-assay potency score (higher = more potent) of 0.32. In the case of TTGCTGACTAGCTCTGTCCTGA, the sensor-assay potency score (higher = more potent) is reported as 0.278. With TTTTATATAACTATGAATCATA the sensor-assay potency score (higher = more potent) was -0.753. Sequence TTGCAGAACAAGCATCTCCAAG has a sensor-assay potency score (higher = more potent) of -1.19. In the case of TAGTAGTCTTGTTAGCTTGGAA, the sensor-assay potency score (higher = more potent) is reported as -0.0525. With TTCTAGTTCATCAATCAGCTTT the sensor-assay potency score (higher = more potent) was -0.0186. Work on TTGAGCTGCTTGAAGTCTCTGC yielded a sensor-assay potency score (higher = more potent) of 0.624. With TTGTTTGAGTCGACCTTCCAGT the sensor-assay potency score (higher = more potent) was -0.666. Sequence TTCAACTGAGCAATCTCTCTGT has a sensor-assay potency score (higher = more potent) of 0.68. Sequence TATACATTGAATGTAGATCTGC has a sensor-assay potency score (higher = more potent) of -0.0184. With TTGAATGTAGATCTGCTCTTGC the sensor-assay potency score (higher = more potent) was 0.95. Sequence TTTCATTTCCATCACATCCTGC has a sensor-assay potency score (higher = more potent) of 0.0152.
